{
  "source": "the OligoGym collection",
  "data": [
    {"target": "CXorf56", "assay": "pooled miR-30 sensor sort-seq; sequence = guide strand", "details": "shRNA", "values": [
      {"sequence": "TTGGTCATCATCACCTTCTTAG", "sensor-assay potency score (higher = more potent)": -0.419},
      {"sequence": "TTGCCCATGTCTTTGGTCCGTT", "sensor-assay potency score (higher = more potent)": -0.538},
      {"sequence": "TTCATTTTCGCTTTCTTGGCTT", "sensor-assay potency score (higher = more potent)": 0.484},
      {"sequence": "ATATGAGTCAGCAACTTCCCTA", "sensor-assay potency score (higher = more potent)": -0.79},
      {"sequence": "TTTCTCTAACTGGCAGTCCAGC", "sensor-assay potency score (higher = more potent)": -1.26}
    ]},
    {"target": "CYB5D1", "assay": "pooled miR-30 sensor sort-seq; sequence = guide strand", "details": "shRNA", "values": [
      {"sequence": "TACTGAGATAGTCAAATTCTTC", "sensor-assay potency score (higher = more potent)": -1.34},
      {"sequence": "TACGTCTTGAGTCTACACGAGT", "sensor-assay potency score (higher = more potent)": -1.09},
      {"sequence": "TACTTGATCTTCTTGTATCATT", "sensor-assay potency score (higher = more potent)": -1.02},
      {"sequence": "TTTGGATCAAACCAGTGGCTGA", "sensor-assay potency score (higher = more potent)": -1.34},
      {"sequence": "TACAGAAGTATTGCAGGTGTGT", "sensor-assay potency score (higher = more potent)": 0.111},
      {"sequence": "TGAAGTACAGAAGTATTGCAGG", "sensor-assay potency score (higher = more potent)": -0.202},
      {"sequence": "TTAATGATGCGGATGCTCCGGG", "sensor-assay potency score (higher = more potent)": -0.0268},
      {"sequence": "TTGAAGTACAGAAGTATTGCAG", "sensor-assay potency score (higher = more potent)": 0.794},
      {"sequence": "TATTCCTGTGCCAATGACGTTA", "sensor-assay potency score (higher = more potent)": -0.429},
      {"sequence": "TAGCGGTGTAGGATTTCCCATA", "sensor-assay potency score (higher = more potent)": -1.38}
    ]},
    {"target": "CYB5RL", "assay": "pooled miR-30 sensor sort-seq; sequence = guide strand", "details": "shRNA", "values": [
      {"sequence": "TTAACACTTCAAAGTATCCTTC", "sensor-assay potency score (higher = more potent)": 0.251},
      {"sequence": "TTTATAGAAGAAATCTCCGAAA", "sensor-assay potency score (higher = more potent)": -0.391},
      {"sequence": "TTCTCTTGGTAACTCCAGGGAA", "sensor-assay potency score (higher = more potent)": -0.56},
      {"sequence": "TAGAGCAAACCGGACACGGTAG", "sensor-assay potency score (higher = more potent)": -0.685},
      {"sequence": "TCTAAGTCATCTACTATCCCTC", "sensor-assay potency score (higher = more potent)": 0.024},
      {"sequence": "TAGGTGTCCTTAGTGAGCCTGT", "sensor-assay potency score (higher = more potent)": 0.0964},
      {"sequence": "TTTCTCTTGGTAACTCCAGGGA", "sensor-assay potency score (higher = more potent)": -0.389},
      {"sequence": "TTTAATTAGGTCCTGGCCCAGG", "sensor-assay potency score (higher = more potent)": -0.401},
      {"sequence": "TTAATTAACACTTCAAAGTATC", "sensor-assay potency score (higher = more potent)": -1.17},
      {"sequence": "TTCCTCAGTGTCGTCGTCCTCT", "sensor-assay potency score (higher = more potent)": -0.09},
      {"sequence": "TAGAGGTCAAACACACAGGGTG", "sensor-assay potency score (higher = more potent)": -0.0487},
      {"sequence": "TAGCACTTAATTAACACTTCAA", "sensor-assay potency score (higher = more potent)": 0.518}
    ]},
    {"target": "CYBRD1", "assay": "pooled miR-30 sensor sort-seq; sequence = guide strand", "details": "shRNA", "values": [
      {"sequence": "TTAAACTCTAGTGCGCTCCCAT", "sensor-assay potency score (higher = more potent)": -0.237},
      {"sequence": "TATATTGTTAACATTGTGGTTC", "sensor-assay potency score (higher = more potent)": 0.299},
      {"sequence": "TTCATCAGGAGCTTGCTGCATT", "sensor-assay potency score (higher = more potent)": 0.213},
      {"sequence": "TTATTTCAAGAAACCATCCTTT", "sensor-assay potency score (higher = more potent)": 0.251},
      {"sequence": "TTTAACTCTGAATCTGATTTGT", "sensor-assay potency score (higher = more potent)": -0.198},
      {"sequence": "TAGAGCTAGTTTTGAAACGTGA", "sensor-assay potency score (higher = more potent)": 0.234},
      {"sequence": "TTTATATTAATCACATCCTTTC", "sensor-assay potency score (higher = more potent)": -0.692},
      {"sequence": "TATCAGTCCAACCCAGCTGTGC", "sensor-assay potency score (higher = more potent)": -0.838},
      {"sequence": "TTAACTCTGAATCTGATTTGTC", "sensor-assay potency score (higher = more potent)": -0.16},
      {"sequence": "TTTTCCTTGCTGCTACTTCATT", "sensor-assay potency score (higher = more potent)": -1.57},
      {"sequence": "TACTTCATTGTTTAACTCTGAA", "sensor-assay potency score (higher = more potent)": -0.114}
    ]}
  ]
}
